High-throughput results from PubChem.
Pf growth 96h = P. falciparum growth inhibition at 96 hours; P. falciparum luciferase reporter growth, 96 h; Potency, µM (top dose mostly 28.7 µM), without a hit: top-dose activity change, negative = inhibition, usual class: inhibitors; 320,000 tested, 6.9% active; AID 504834; also: potency is read from the fitted curve at half-maximal effect; % is scaled to controls: 0 for no effect and ±100 for the full control effect
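Parasite growth measured via integrated firefly luciferase reporter in P. falciparum. Infected erythrocytes at 2% hematocrit, 0.05% parasitemia final were treated 96 hours at 37 C under 5% CO2, and luminescence was read.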
CHX counter = counter-screen hit for Shiga toxin inhibitors, cycloheximide; max response, %; AID 2314; 300,000 tested, 12% active; cell reporter, cycloheximide protein synthesis inhibition counterscreen; in the data active = max response mostly above about 13%, no sharp cut-off; inactive = mostly below about 14%; also: read at 38.3 µM for the half of the compounds with a filed dose; 0% is about no effect
Shiga inhibitor = blocks Shiga toxin action in Vero cells; Vero cells, Shiga toxin protein synthesis inhibition reporter; 290,000 tested, 9.2% active; inhibition, % at 38.7 µM; in the data active = inhibition mostly above about 28%, no sharp cut-off; inactive = mostly below about 43%; also: 0% is about no effect
Pf growth 48h = P. falciparum growth inhibition at 48 hours (one generation). P. falciparum luciferase growth in erythrocytes, 48 h. Potency, µM (titrated, usually from 28.7 µM), without a hit: at the top dose activity change, negative = inhibition, actives largely listed as inhibitors. 310,000 tested, 5.9% active. AID 504832; also: potency is read from the fitted curve at half-maximal effect; % is scaled to controls: 0 for no effect and ±100 for the full control effect
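Firefly luciferase activity from engineered P. falciparum reports growth; inhibitors lower the luminescent signal. Cultures contained 2% hematocrit erythrocytes at 0.1% final parasitemia.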
AMA1-RON2 inh = AMA1-RON2 (P. falciparum) interaction inhibition | AlphaScreen AMA1-biotinylated RON2 peptide binding | Potency, µM (doses to about 58.2 µM), inactives show at the highest dose activity change, negative = inhibition, actives largely listed as inhibitors | 360,000 tested, 0.2% active;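 also: potency is read from the fitted curve at half-maximal effect; 0% = vehicle wells and -100% = peptide control; nearly all actives have a fitted effect of over 45% in size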
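AMA1 (3D7) with his tag at 25 nM final met compounds first, then biotinylated RON2 peptide at 25 nM; detection used donor plus acceptor beads, 10 µg/mL apiece, read by AlphaScreen after 30 min at room temperature.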
SARS PLpro yeast = SARS-CoV PLP inhibition in yeast; S. cerevisiae expressing SARS-CoV PLpro, growth rescue; Potency, µM (highest dose often 32.9 µM), without a hit: at the highest dose activity, positive = growth rescue, usual class: activators; 330,000 tested, 0.19% active; calls by dose curve; also: potency is read from the fitted curve at half-maximal effect; 0% is about no effect; nearly all actives have a fitted effect of over 55% in size
Numbers without * were called inactive; ? = inconclusive; · = not tested or not shown. Compounds with a hit are over-represented: about 19% of the library has one in this group of screens. Unless noted, calls follow the shape of the dose curve; as a rule, active = well fitted curve in the direction sought with a large enough effect; inconclusive = small, poorly fitted or top-dose-only effect, or another doubt; inactive = no such curve, though single readings can be large; an effect the other way counts as inactive or inconclusive.

SMILES	Pf growth 96h	CHX counter	Shiga inhibitor	Pf growth 48h	AMA1-RON2 inh	SARS PLpro yeast
Cc1ccccc1NC(=O)C(=O)NCc1ccccn1	45%	27*	12	35%	57%	-10%
Cc1ccc(NC(=O)CCNS(=O)(=O)c2ccc3c(c2)oc(=O)n3C)c(C)c1	12µM*	-4	-4	?	-2%	6%
O=S1(=O)CCC(NC(=S)Nc2ccc3ccccc3c2)C1 (stereo not drawn)	27%	27*	43*	43%	5%	1%
O=C(CS(=O)(=O)c1ccccc1)N1CCCCCC1	27%	17*	53*	38%	9%	1%
Cc1ccc(C)c(NC(=S)c2ccc3ccccc3n2)c1	-16%	44*	75*	89%	?	2%
CCOC(=O)c1[nH]c(C)c(C(=O)Nc2ccc(C)c(Cl)c2)c1C	-13%	9.0*	8	40%	-3%	0%
Cc1nc(SCc2nc3ccc([N+](=O)[O-])cc3[nH]2)c2oc3ccccc3c2n1	·	·	·	·	·	7%
CCOC(=O)c1c(NC(=O)CSc2nc3ccccc3[nH]2)sc2c1CC(C)(C)NC2(C)C	7.4µM*	·	·	10µM*	2%	5%
C[N+](C)(C)CCCNC(=O)c1ccc(/C=N/O)nc1	?	10	-5	35%	16%	0%
CCOC(=O)N1CCN(c2nc(N(c3ccccc3)c3ccccc3)nc(-n3ccnc3)n2)CC1	?	-2	10	?	·	0%
Cc1ccc(NC(=O)c2ccc3nc[nH]c3c2)c(O)c1	282%	33*	74*	282%	-23%	1%
COc1ccc(Cl)cc1NC(=O)C1CCCO1 (stereo not drawn)	15%	-9	-15	8%	4%	6%
O=C(Nc1cccnc1)c1ccc(CSc2ccccc2)cc1	67%	41*	73*	67%	-3%	0%
CCN(CC)S(=O)(=O)c1ccc(C(=O)Nc2cc3oc4ccccc4c3cc2OC)cc1	?	2	-5	-13%	-1%	9%
Cc1ccc(C(=O)N2CCCCC2)cc1S(=O)(=O)N1CCOCC1	100%	-2	-5	-21%	10%	-6%
COc1ccc(-c2ccc(=O)n(CC(=O)NCC3COCCO3)n2)cc1 (stereo not drawn)	?	·	·	-25%	-6%	1%
Cc1cc(NCC2CCCO2)n2c(nc3ccccc32)c1C#N (stereo not drawn)	?	1	-15	?	-5%	·
Cc1cccc(/C=C\c2nc3ccccc3c(=O)[nH]2)c1	-41%	70*	93*	39%	-3%	12%
Cc1ccc(NC(=S)Nc2cc(C)on2)cc1	156%	48*	67*	118%	11%	1%
Cc1ccc(NC(=O)CSc2ncn(-c3ccccc3)n2)cc1C	?	-3	4	-29%	8%	20%
COc1cccc(COC(=O)Cc2ccc(S(=O)(=O)N3CCOCC3)s2)c1OC	-2%	·	·	?	16%	3%
CCCCC1(Cc2cccc([N+](=O)[O-])c2)C(=O)N(c2ccccc2)N(c2ccccc2)C1=O	?	-3	-11	3.7µM*	-8%	-12%
Cc1ccc2nc(C3CCCN(C(=S)Nc4cccc(C)c4C)C3)[nH]c2c1 (stereo not drawn)	17%	2	19	-24%	19%	-3%
O=C(Nc1ccccn1)c1ccco1	80%	45*	98	103%	0%	1%
Cc1cc(S(=O)(=O)N2CCN(c3ccc(F)cc3)CC2)ccc1-n1cnnn1	-18%	-4	-5	-1%	-5%	-5%
